# Screening results (PubChem)
# These entries were drawn from the full list.
# aSyn UTR act – Activators via SNCA 5'UTR binding, MLPCN; 7.1% of 300,000 active; alpha-synuclein 5'UTR reporter, activators screen; activity score, % (tested at 7.5 µM), hits read low; in the data active means activity score below about -60%
# * = called active by the depositor.
SMILES,aSyn UTR act
C/C(=N\N=c1/sc2ccccc2n1C)c1ccc(N2CCOCC2)cc1,-131.6*
CN(C)C=Nc1ncc2c([nH]c3ccccc32)c1C#N,-112.6*
O=C(Cn1ncc(Cl)c(Cl)c1=O)N1CCN(Cc2ccccc2)CC1,-70.7*
Cc1ccc(NC(=O)/C(Cl)=C\c2ccccc2)cc1,-105.2*
COC(=O)c1ccc(NC(=O)CN(c2ccc(OC)cc2)S(C)(=O)=O)cc1,-176.4*
COC(=O)N/N=C/c1ccc(-c2cc(Cl)cc(Cl)c2)o1,52.0
NC(=O)c1ccccc1NC(=O)/C=C/c1ccccc1,-116.5*
COC(=O)c1ccc(/C=N/Nc2nc(C)c(C)s2)cc1,-187.7*
Cc1cc(C(=O)NC2CCCCC2)c(C)n1-c1ccc(F)cc1,-174.2*
O=C(NCCc1ccccc1)c1cnc2sccn2c1=O,-90.4*
Fc1ccc(N/N=C/c2ccc(N3CCOCC3)cc2)c(F)c1,-207.5*
Cc1ccc(N=Nc2c(O)n(CN3CCOCC3)c3ccccc23)cc1,-115.5*
Cc1cccc(C2NC(=O)c3c(sc(C)c3C)N2)c1O (stereo unspecified),-86.9*
Cc1cc(OCc2cccc(Cl)c2)c(C)cc1CN1CCOCC1,-65.1*
O=C(N/N=C/c1ccccn1)c1ccccc1,-89.8*
Cc1ccc(-c2nnc(/C=C/c3ccccc3)o2)cc1,-136.3*
Clc1ccc2nc(N3CCN(c4ccccc4)CC3)sc2c1,-108.5*
O=C(c1ccccc1)c1ccc(N2CCOCC2)c(F)c1,-144.8*
Cc1c(C(=O)N2CCOCC2)sc2nc(-c3ccccc3)cn12,-122.5*
COc1cccc(NC(=S)Nc2cccc3ccccc23)c1,-69.6*
CN1N=C(C(=O)Nc2ccc3c(c2)CCC3)CCC1=O,-140.4*
Cc1[nH]nc(Nc2ccc(C(C)C)cc2)c1[N+](=O)[O-],-150.9*
O=C(O)c1ccc(-c2noc(-c3cccc(C(F)(F)F)c3)n2)cc1,-82.6*
CN(C)/N=C/C=C1\CCC/C(=C\c2ccc(F)c(F)c2)C1=O,-421.6*
CCN(CC)C(NC(=O)c1ccccc1)C(=O)c1ccccc1 (stereo unspecified),-68.9*
SMILES,aSyn UTR act
CCOC(=O)c1c(C)[nH]c(C(=O)OCCOc2ccccc2C)c1C,-132.3*
COc1ccc(NC(=S)Nc2ccc3nccnc3c2)cc1,-227.3*
CCN(CC)c1ccc(NC(=S)NCC2CCCO2)cc1 (stereo unspecified),-82.8*
O=C1C=C(Nc2ccc(O)cc2)C(=O)c2ccccc21,67.5
Cc1nnc2sc(-c3ccc(N(C)C)cc3)nn2c1=O,-76.3*
O=C(Nc1ccc(NC(=O)c2cccs2)c(Cl)c1)c1ccco1,-122.8*
CN1CCN(CCCOc2ccc(-c3ccccc3)cc2)CC1,-63.5*
COc1ccc2[nH]c(C(=O)Nc3ccc4c(c3)OCO4)cc2c1,-133.8*
Cc1ccnc(NC(=S)NC(=O)/C=C/c2ccccc2)c1,-67.9*
O=C(NCCS(=O)(=O)NCCc1ccccc1)c1ccccc1,-62.1*
CCc1ccc(NC(=O)[C@H](C)NC(=O)C2CCN(C(=O)[C@@H](N)C(C)C)CC2)cc1,-110.4*
Cc1nn(C)cc1CNC(=O)Nc1cccc(Cl)c1,-168.9*
Cn1cc(-c2nnc(-c3ccccc3)o2)c2ccccc21,-64.2*
CCCN(C(=O)c1ccco1)c1nnc(-c2ccccc2C)s1,-89.2*
S=C(Nc1ccc2c(c1)OCO2)Nc1ccccc1Cl,-84.9*
CCOc1ccc(C(=O)Nc2ccc3c(c2)OCCO3)cc1OC,-143.6*
Cn1cccc1C(=O)OCC(=O)Nc1ccc2c(c1)OCO2,-100.9*
Cc1ccccc1NC(=O)c1ccc2c(c1)N(C)CCS2,-103.4*
COc1ccc(OCc2cc(C(=O)NC(C)c3cnn(C)c3)no2)c(Cl)c1 (stereo unspecified),-105.7*
O=C1NC(c2ccc(Cl)cc2)Nc2ccccc21 (stereo unspecified),-62.0*
O=C(c1ccc(-c2ccc(Cl)cc2Cl)o1)N1CCOCC1,-103.8*
Cc1cccc(NC(=S)N/N=C/c2c[nH]c3ccccc23)c1,-64.9*
O=C(O)Cc1sc(N/N=C\c2ccccc2)nc1-c1ccccc1,-255.9*
CC(C)CCn1c(SCc2ccc(Cl)cc2)nc2c1c(=O)[nH]c(=O)n2C,57.2
O=C(Cn1ccsc1=NC(=O)C(F)(F)F)c1ccccc1,-122.8*
SMILES,aSyn UTR act
Cc1nn(-c2ccccc2Cl)c(Cl)c1/C=N/Nc1cccc(C(=O)O)c1,103.3
CCC(=O)N1CCC(c2ccc(OC)cc2)=N1,-75.4*
COc1ccc(-c2noc(-c3ccc(Cl)cc3[N+](=O)[O-])n2)cc1OC,-118.4*
Cc1ccc2nc(NC(=O)c3ccc(NS(=O)(=O)c4cccs4)cc3)sc2c1,-129.8*
CSc1ccc(/C=N/NC(=O)c2cccs2)cc1,-184.6*
O=C(Nc1ccc(N2CCCCCC2)cc1)c1ccccc1Cl,-252.4*
O=C(Nc1ccc(Cl)cc1)c1csc(-c2ccccc2)n1,-68.0*
Cc1ccc(-n2c(C)nc3oc4ccccc4c(=O)c3c2=O)cc1,-240.7*
CCCNC(=O)c1oc2ccc3c(c2c1C)C(=O)CC(C)(C)O3,-89.2*
CC(NS(=O)(=O)c1cccc(Cl)c1)C(=O)Nc1ccc(-c2nc3ccccc3s2)cc1 (stereo unspecified),-138.5*
Cc1cc(NC(=O)c2ccc(F)cc2)no1,-79.0*
c1ccc(Sc2cccc3ccccc23)c(CNC2=NCCN2)c1,60.7
CN=C1S/C(=C\c2ccc(N3CCOCC3)c(F)c2)C(=O)N1C,-75.7*
CC1=Nc2ccccc2N=C(N)C1c1ccccc1 (stereo unspecified),-123.9*
Cc1cc(N2CCN(C)CC2)ccc1NC(=O)c1c2c(nc3ccccc13)CCN(Cc1ccccc1)C2,91.6
O=C(Nc1ccc2c(c1)OCO2)N1CCCC1,-88.1*
Cc1ccc(-c2nnc(Cc3ccc([N+](=O)[O-])cc3)o2)cc1,-119.7*
O=C(Nc1ccccc1)N1CCc2ccccc21,-117.2*
COc1cc2c(cc1OC)CN(c1ccc3ccccc3n1)CC2,-189.2*
Cc1cccc(NC(=S)NCc2ccccn2)c1,-76.7*
C/C(=N\N=C\c1ccccc1)c1nnn(-c2nonc2N)c1C,-82.3*
Cc1c(NC(=S)Nc2ccccc2C(F)(F)F)cccc1[N+](=O)[O-],-65.5*
CC(=O)Nc1ccc(S(=O)(=O)NC2=C(N3CCN(C)CC3)C(=O)c3ccccc3C2=O)cc1,70.6
CCOc1ccc(OCc2ccc(C(=O)N3CCOCC3)cc2)cc1,-91.2*
O=C(/C=C/c1cccs1)N1CCCCC1,-91.8*
SMILES,aSyn UTR act
O=C(Nc1cccs1)Nc1ccc(Br)cc1F,-184.7*
Cc1ccc(CNc2ccc3c(c2)OCO3)cc1,-131.1*
Fc1cc(Br)ccc1NC(=S)Nc1ccccc1,-115.0*
CCCOC1CCCN(C(=O)CCc2nnc(-c3ccc4c(c3)OCO4)o2)C1 (stereo unspecified),-73.4*
N#Cc1c(-c2ccccc2)c(-c2ccccc2)nn(CC(=O)NNC(=O)Nc2ccccc2)c1=O,-91.8*
Cc1ccsc1/C=N/NC(=O)C(=O)NCC(C)C,-76.5*
Cc1cc(NC(=O)CC2CCCC2)ccc1Br,-122.8*
